# In the library only some 2.9% were active in any assay of this set; here they are far more common.
# B2AR ag = activates human beta-2 adrenergic receptor causing internalization; response, % (no concentration beside the values); Am2.2-beta2AR cells, FAP receptor internalization, flow cytometry; P07550; 0.43% of 340,000 active;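 active means response above a set limit, near 3 SD of response in nonfluorescent compounds, cut at about 42% in these data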
# GRK2 inh = human GRK2 inhibition via aptamer displacement; bead flow cytometry, FAM-aptamer displacement from GRK2; inhibition of aptamer binding, % at 10 µM; 0.59% of 330,000 active; AID 488847;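 active means inhibition of aptamer binding above 40%, roughly 3 SD of noise, on plates passing a quality check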;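 further: median bead fluorescence of bound FAM aptamer so fluorescent compounds give negative values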
# NadD inh = NadD (S. aureus) enzyme inhibition; purified NadD enzyme, colorimetric absorbance read-out; inhibition, % at 20 µM; 0.78% of 360,000 active; in the data active means inhibition above about 26%
# PP1 inh = PP1-alpha (human) inhibition in PP5 counter-screen; purified PP1alpha, OMFP fluorescence; inhibition, % at 6.7 µM; 0.9% of 320,000 active; AID 2235;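 active means inhibition above the mean inhibition of all tested compounds plus 3 SD, computed separately for each screening campaign, cut at about 15% in these data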
# Target sequence (P62136 whole entry, looked up): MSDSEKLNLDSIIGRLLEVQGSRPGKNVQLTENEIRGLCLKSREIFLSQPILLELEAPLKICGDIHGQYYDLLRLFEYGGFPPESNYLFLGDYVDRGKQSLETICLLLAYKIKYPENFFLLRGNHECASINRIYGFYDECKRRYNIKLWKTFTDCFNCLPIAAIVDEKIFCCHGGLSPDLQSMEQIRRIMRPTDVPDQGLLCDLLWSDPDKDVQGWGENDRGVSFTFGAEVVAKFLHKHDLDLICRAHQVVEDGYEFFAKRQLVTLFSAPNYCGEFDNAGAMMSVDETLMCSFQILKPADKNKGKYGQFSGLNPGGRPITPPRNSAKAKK
# Exocytosis inh = blocks lytic granule exocytosis; TALL-104 LAMP-1 surface exposure, flow cytometry; cells stimulated with thapsigargin and PMA; inhibition, % at 10 µM; 0.66% of 360,000 active; AID 651702;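 active means inhibition above about 55%, limit read from the data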
# Granule exo CP1 = lytic granule exocytosis inhibition | shares compounds with Exocytosis inh | inhibition, % at 10 µM | AID 651954 | 11% of 1,500 active | TALL-104 cells, LAMP-1 externalization, flow cytometry; stimulated with PMA plus thapsigargin; in the data active means inhibition above about 60%;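 further: 0% = stimulated vehicle wells and 100% = unstimulated wells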
# Active calls of the source: *; / = no result shown.
SMILES,B2AR ag,GRK2 inh,NadD inh,PP1 inh,Exocytosis inh,Granule exo CP1
CN1CCC(O)(c2cccs2)C(C(=O)c2cccs2)C1 (centres undefined),-0.7,26.0,-3.3,-3.8,75.1*,-10.8
CN(C)CCN(CC1CCCN(Cc2ccccc2F)C1)C(=O)Cc1ccccc1F (centres undefined),10.9,0.0,-6.0,-8.7,34.0,/
COC(=O)c1ccc(NC(=O)CSc2nc3ccc(N4C(=O)C5C6C=CC(C6)C5C4=O)cc3s2)cc1 (centres undefined),23.5,0.0,3.9,7.6,80.7*,84.7*
CC(C)CNC(=O)c1c(N)n(Cc2ccco2)c2nc3ccccc3nc12,-7.1,2.0,16.3,2.6,9.8,/
CC(C)CNC(=O)c1c(N)n(Cc2ccc3c(c2)OCO3)c2nc3ccccc3nc12,-0.7,1.0,11.5,7.0,55.8*,80.8*
CC(Cc1ccccc1)NCC(=O)Nc1cc(N(C)C)nc2ccccc12 (centres undefined),9.5,/,-5.0,-1.8,61.5*,-14.4
O=C1/C(=C\c2cc3c(cc2Cl)OCO3)N2CCC1CC2,-3.7,0.0,-5.6,-1.8,3.1,/
COc1ccc(CC(=O)N(CCN(C)C)CC2CCCN(Cc3ccccc3F)C2)cc1 (centres undefined),8.5,0.0,6.2,-4.6,62.7*,-12.1
CN(C)CC(C(=O)Cc1ccccc1)c1ccccc1 (centres undefined),15.9,/,-0.9,/,3.9,/
c1ccc(N2[C@@H]3CC[C@H]2c2ccccc2C3)cc1,/,/,-2.7,/,0.1,/
CCN(CC)c1ccc(CNCCc2ccccc2F)cc1,-4.0,2.0,-12.6,-2.2,0.5,/
Cc1cccc(NP(=O)(Oc2ccccc2)Oc2ccccc2)c1C,7.4,0.0,-12.0,6.0,58.4*,-10.6
COC(=O)C1=C(c2ccc(C(C)=O)cc2)C[C@@H]2CC[C@H]1N2C(=O)NC1CCCCC1,-12.7,0.0,-7.8,-2.4,65.4*,-12.6
CC(Cc1ccccc1)NCc1ccccc1O (centres undefined),7.7,0.0,-4.5,-3.6,-0.8,/
O=C1/C(=C\c2ccc(Cl)cc2Cl)N2CCC1CC2,1.5,1.0,2.2,-7.0,64.8*,-12.0
Cc1ccc(OCC(=O)N2CCN(C3CCC(c4ccccc4)CC3)CC2)cc1 (centres undefined),3.6,1.0,2.5,-9.9,95.3*,-1.9

# Source: PubChem (several laboratories)
